A number with no mark means an inactive call. Results filed as inconclusive are left out. Where a call stands in place of a potency, no number is given. The source made the active and inactive calls. Unless noted, calls come from the whole dose curve; as a rule, active = well fitted curve in the direction sought with a large enough effect in the repeat runs; inconclusive = weak or mixed curves; inactive = no such curve, though single readings can be large; an effect the other way counts as inactive or inconclusive.
Experiments:
[1] = qHTS assay to identify small molecule antagonists of the sonic hedgehog signaling (Shh) pathway (AID 1259369; calls by dose curve; note: nearly all actives have a fitted effect of over 45% in size; note: potency is the fitted concentration of half-maximal effect)
Summary of the method: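 3T3Gli1-Luc, conditioned-medium-stimulated, 24hr cpd, 37C/5% CO2; Gli1-driven firefly Luc luminescence after 30min RT with luciferase reagent. Cells plated 4hr before cpd.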

[2] = qHTS assay to identify small molecule agonists of the androgen receptor (AR) signaling pathway in the presence of an antagonist - cell viability counter screen (AID 1259379); note: nearly all actives have a fitted effect of over 25% in size; note: potency is the fitted concentration of half-maximal effect
Summary of the method: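 Cells: MDA-kb2 (MMTV-luc, AR and GR elements), 3,000/well, 5 hr settle. Added: nilutamide 3.0uM final, then compounds (15 conc.). Incubation: 16 hr, 37C, no CO2. Read-out: CellTiter-Fluor, 1 hr, fluorescence.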

[3] = qHTS assay to identify small molecule agonists of the estrogen receptor beta (ER-beta) signaling pathway - cell viability counter screen (AID 1259380); note: nearly all actives have a fitted effect of over 30% in size; note: potency is the fitted concentration of half-maximal effect
Summary of the method: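 HEK293T ER-beta-UAS-bla; 2% CS-FBS; 6 hr pre-plate, 16 hr cpd at 37C/5% CO2; LiveBLAzer read first, then CellTiter-Glo 30 min RT, luminescence.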

[4] = target: Estrogen receptor (Homo sapiens) (UniProt P03372); experiment: qHTS assay to identify small molecule agonists of the estrogen receptor alpha (ER-alpha) signaling pathway in the presence of an antagonist (AID 1259383; calls by dose curve; note: nearly all actives have a fitted effect of over 15% in size; note: potency is the fitted concentration of half-maximal effect; for activation: top concentration of the series differs between compounds)
Chain of Estrogen receptor (Homo sapiens) (P03372 whole entry, looked up): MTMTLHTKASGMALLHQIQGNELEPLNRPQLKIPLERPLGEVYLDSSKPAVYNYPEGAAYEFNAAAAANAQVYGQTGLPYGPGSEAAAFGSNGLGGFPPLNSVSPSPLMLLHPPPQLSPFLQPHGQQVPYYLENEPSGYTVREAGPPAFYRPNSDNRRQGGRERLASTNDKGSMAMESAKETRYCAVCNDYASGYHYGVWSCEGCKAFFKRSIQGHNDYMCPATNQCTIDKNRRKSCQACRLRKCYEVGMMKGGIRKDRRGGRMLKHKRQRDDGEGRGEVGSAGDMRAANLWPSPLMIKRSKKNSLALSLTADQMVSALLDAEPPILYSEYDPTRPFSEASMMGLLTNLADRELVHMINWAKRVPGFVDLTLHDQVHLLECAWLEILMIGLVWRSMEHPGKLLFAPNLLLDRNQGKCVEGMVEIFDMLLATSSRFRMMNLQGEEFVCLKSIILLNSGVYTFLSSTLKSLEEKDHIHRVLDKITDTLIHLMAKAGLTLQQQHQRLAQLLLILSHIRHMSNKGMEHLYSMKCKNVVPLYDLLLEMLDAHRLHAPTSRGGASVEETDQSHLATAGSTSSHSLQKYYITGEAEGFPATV
Summary of the method: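 VM7Luc4E2, endog. ER-alpha + 4×ERE-luc; charcoal-stripped FBS, phenol red-free, 5 d; 24hr plating; +10.0nM ICI-182,780 (final); cpds 15 conc, 22hr, 37C/5% CO2; ONE-Glo luminescence.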

[5] = qHTS assay to identify small molecule agonists or antagonists of the thyroid stimulating hormone receptor (TSHR) signaling pathway - wild type cell line counter screen (AID 1259384; calls by dose curve)
Summary of the method: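 Wild-type HEK293 cells were plated 18 h at 37 C/5% CO2, pin-dosed with compound plus Ro20-1724 medium, held 30 min at room temperature, then given cAMP-d2 and anti-cAMP-cryptate; fluorescence was read after 1 h. Fifteen concentrations, triplicate.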

[6] = target: Thyrotropin receptor (Homo sapiens) (UniProt P16473); experiment: qHTS assay to identify small molecule antagonists of the thyroid stimulating hormone receptor (TSHR) signaling pathway (AID 1259385; calls by dose curve; note: nearly all actives have a fitted effect of over 20% in size; note: potency is the fitted concentration of half-maximal effect)
Chain of Thyrotropin receptor (Homo sapiens) (P16473 whole entry, looked up): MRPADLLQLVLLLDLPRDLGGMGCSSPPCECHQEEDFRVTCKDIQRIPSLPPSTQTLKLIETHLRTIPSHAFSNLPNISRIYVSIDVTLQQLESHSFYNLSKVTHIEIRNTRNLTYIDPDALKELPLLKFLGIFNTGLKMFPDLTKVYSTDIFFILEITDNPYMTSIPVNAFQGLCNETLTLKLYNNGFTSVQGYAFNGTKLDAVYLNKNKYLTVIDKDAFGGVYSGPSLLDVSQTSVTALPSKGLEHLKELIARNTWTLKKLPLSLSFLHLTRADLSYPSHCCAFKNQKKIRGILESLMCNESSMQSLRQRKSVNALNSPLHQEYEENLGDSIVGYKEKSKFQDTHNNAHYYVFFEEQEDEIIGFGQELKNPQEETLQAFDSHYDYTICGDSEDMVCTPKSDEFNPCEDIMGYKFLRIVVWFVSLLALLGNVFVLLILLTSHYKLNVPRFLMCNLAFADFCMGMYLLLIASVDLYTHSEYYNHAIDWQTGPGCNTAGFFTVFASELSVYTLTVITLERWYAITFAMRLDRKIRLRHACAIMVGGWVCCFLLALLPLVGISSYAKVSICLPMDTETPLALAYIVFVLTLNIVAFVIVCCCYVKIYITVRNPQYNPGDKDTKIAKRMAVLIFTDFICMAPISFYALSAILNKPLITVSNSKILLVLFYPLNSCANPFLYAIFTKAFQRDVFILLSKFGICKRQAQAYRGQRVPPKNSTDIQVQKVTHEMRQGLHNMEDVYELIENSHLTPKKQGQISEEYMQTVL
Summary of the method: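 TSHR-HEK293 cells were plated and held 18 h at 37C/5% CO2, then given compound plus Ro20-1724 and stimulated with TSH at 1.5 ng/mL final. After 30 min at room temperature, cAMP was detected with cAMP-d2/anti-cAMP-cryptate (1 h) by fluorescence.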

[7] = qHTS assay to identify small molecule agonists of the estrogen receptor alpha (ER-alpha) signaling pathway in the presence of an antagonist - cell viability counter screen (AID 1259386);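 note: cells exposed to compounds for 22 h at 37 °C before the viability read; nearly all actives have a fitted effect of over 30% in size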; note: potency is the fitted concentration of half-maximal effect
Summary of the method: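 VM7Luc4E2, stripped-serum pre-culture 5 d; 24hr plating; +ICI-182,780 10.0nM final; cpds 15 conc, 22hr, 37C/5% CO2; CellTiter-Fluor added at 21hr, fluorescence 1hr later.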

[8] = qHTS assay to identify small molecule antagonists of the progesterone receptor (PR) signaling pathway - cell viability counter screen (AID 1346798); note: nearly all actives have a fitted effect of over 50% in size; note: potency is the fitted concentration of half-maximal effect
Summary of the method: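 CellTiter-Glo luminescence; PR-UAS-bla HEK293T, 3,000 cells/well; compound + R5020, 16 hr, 37C/5% CO2; 30 min RT before read.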

[9] = qHTS assay to identify small molecule antagonists of the TGF-beta/Smad signaling pathway - cell viability counter screen (AID 1346824); note: nearly all actives have a fitted effect of over 50% in size; note: potency is the fitted concentration of half-maximal effect
Summary of the method: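 SBE-bla HEK 293T cells were plated overnight at 37 C, then given compounds in DMSO plus TGF-beta1 (added as 0.25 ng/mL solution) for 5 hr. After the bla read, CellTiter-Glo was added to the same wells and luminescence read after 30 min at room temperature.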

[10] = qHTS assay to identify small molecule agonists of the TGF-beta/Smad signaling pathway - cell viability counter screen (AID 1346829); note: nearly all actives have a fitted effect of over 45% in size; note: potency is the fitted concentration of half-maximal effect
Summary of the method: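 CellTiter-Glo luminescence readout; SBE-bla HEK 293T cells, overnight plating, compound 5 hr at 37 C/5% CO2, then bla substrate 2 hr RT, then CellTiter-Glo 30 min RT.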

[11] = target: Thyrotropin-releasing hormone receptor (Homo sapiens) (UniProt P34981); experiment: qHTS assay to identify small molecule antagonists of the thyrotropin-releasing hormone receptor (TRHR) signaling pathway (AID 1346877; active = well fitted inhibition curve with a large enough effect in the repeat runs, not every such curve was filed as active; note: series mostly up to about 51 µM)
Chain of Thyrotropin-releasing hormone receptor (Homo sapiens) (P34981 whole entry, looked up): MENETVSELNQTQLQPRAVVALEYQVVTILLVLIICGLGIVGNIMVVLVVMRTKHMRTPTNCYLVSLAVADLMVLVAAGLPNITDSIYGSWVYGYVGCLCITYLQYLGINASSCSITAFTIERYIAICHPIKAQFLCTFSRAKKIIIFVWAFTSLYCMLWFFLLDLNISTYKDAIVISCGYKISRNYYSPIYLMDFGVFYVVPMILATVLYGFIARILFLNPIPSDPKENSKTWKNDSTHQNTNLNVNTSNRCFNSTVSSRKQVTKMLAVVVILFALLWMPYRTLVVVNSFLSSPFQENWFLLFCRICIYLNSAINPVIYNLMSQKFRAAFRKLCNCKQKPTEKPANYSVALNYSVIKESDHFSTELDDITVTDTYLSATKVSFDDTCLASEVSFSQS
Summary of the method: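 Intracellular calcium fluorescence, read kinetically every second over 3 min, reports TRH-evoked signalling in HEK293 cells carrying TRHR. Test compounds were added 5 min ahead of a 1 nM TRH challenge.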

[12] = target: Thyrotropin-releasing hormone receptor (Homo sapiens) (UniProt P34981); experiment: qHTS assay to identify small molecule agonists of the thyrotropin-releasing hormone receptor (TRHR) signaling pathway (AID 1346891; calls by dose curve;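 note: HEK293 cells expressing TRHR with calcium dye readout; series mostly up to about 58 µM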)
Summary of the method: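 Compounds were tested as agonists at 15 concentrations, in triplicate, on TRHR-Hek293 cells; calcium-sensitive dye fluorescence was recorded for 3 min following addition.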

[13] = qHTS assay to identify small molecule antagonists of the estrogen receptor beta (ER-beta) signaling pathway - cell viability counter screen (AID 1259382); note: nearly all actives have a fitted effect of over 55% in size; note: potency is the fitted concentration of half-maximal effect
Summary of the method: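 Cells: ER-beta-UAS-bla HEK293T, 2,000/well, 2% CS-FBS, 6 hr settle. Cpd + E2 (1nM final), 16 hr, 37C/5% CO2. Bla FRET substrate 2 hr RT, then CellTiter-Glo 30 min RT, luminescence.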

[14] = target: Progesterone receptor (Homo sapiens) (UniProt P06401); experiment: qHTS assay to identify small molecule agonists of the progesterone receptor (PR) signaling pathway (AID 1346784; calls by dose curve; note: nearly all actives have a fitted effect of over 30% in size)
Chain of Progesterone receptor (Homo sapiens) (P06401 whole entry, looked up): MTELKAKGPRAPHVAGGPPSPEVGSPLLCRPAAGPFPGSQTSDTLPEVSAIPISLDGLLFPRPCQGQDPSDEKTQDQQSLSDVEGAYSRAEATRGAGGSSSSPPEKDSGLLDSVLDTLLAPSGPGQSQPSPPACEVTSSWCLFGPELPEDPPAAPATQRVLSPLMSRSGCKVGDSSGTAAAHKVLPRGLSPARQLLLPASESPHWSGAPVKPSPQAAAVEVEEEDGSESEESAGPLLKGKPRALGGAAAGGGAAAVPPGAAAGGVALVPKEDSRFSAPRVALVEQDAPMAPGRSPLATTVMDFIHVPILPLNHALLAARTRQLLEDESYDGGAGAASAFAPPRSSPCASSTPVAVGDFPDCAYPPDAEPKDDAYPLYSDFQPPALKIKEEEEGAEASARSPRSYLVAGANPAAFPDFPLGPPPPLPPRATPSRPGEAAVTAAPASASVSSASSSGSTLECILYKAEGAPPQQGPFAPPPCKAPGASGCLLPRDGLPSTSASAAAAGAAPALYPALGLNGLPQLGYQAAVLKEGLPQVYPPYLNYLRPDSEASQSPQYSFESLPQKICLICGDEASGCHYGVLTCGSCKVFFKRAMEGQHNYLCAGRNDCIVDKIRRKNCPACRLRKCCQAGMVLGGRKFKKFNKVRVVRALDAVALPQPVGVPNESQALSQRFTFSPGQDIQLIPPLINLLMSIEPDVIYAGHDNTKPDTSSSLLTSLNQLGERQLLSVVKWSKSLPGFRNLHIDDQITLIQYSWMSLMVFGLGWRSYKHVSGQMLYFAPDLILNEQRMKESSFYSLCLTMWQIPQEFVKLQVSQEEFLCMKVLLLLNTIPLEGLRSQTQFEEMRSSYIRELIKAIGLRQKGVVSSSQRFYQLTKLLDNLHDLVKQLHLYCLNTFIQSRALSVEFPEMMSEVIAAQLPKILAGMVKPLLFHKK
Summary of the method: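 Fluorescence from LiveBLAzer B/G FRET substrate cleavage (2 hr, RT) reported PR activation in PR-UAS-bla HEK 293T cells treated 16 hr at 37C/5% CO2 with compounds; medium contained 2% charcoal-stripped FBS.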

[15] = target: Progesterone receptor (Homo sapiens) (UniProt P06401); experiment: qHTS assay to identify small molecule antagonists of the progesterone receptor (PR) signaling pathway (AID 1346795; active = well fitted inhibition curve with a large enough effect in the signal ratio in the repeat runs, not every such curve was filed as active; the % refers to the signal ratio; note: potency is the fitted concentration of half-maximal effect)
Summary of the method: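 Fluorescence intensity measured 2 hr after adding beta-lactamase FRET substrate to PR-UAS-bla HEK293T cells that had been co-treated 16 hr with compound and 1 nM R5020 (final concentration) in 2% charcoal-stripped FBS.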

[16] = qHTS assay to identify small molecule agonists of the TGF-beta/Smad signaling pathway (AID 1346859; active = well fitted activation curve with a large enough effect in the signal ratio in the repeat runs, not every such curve was filed as active; the % refers to the signal ratio; note: series mostly up to about 77 µM)
Summary of the method: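 After overnight seeding, SBE-bla HEK 293T cells are dosed with compounds in DMSO and kept 5 hr at 37 C, 5% CO2. LiveBLAzer-type FRET substrate is then applied for 2 hr at room temperature.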

[17] = target: Androgen receptor (Homo sapiens) (UniProt P10275); experiment: qHTS assay to identify small molecule agonists of the androgen receptor (AR) signaling pathway in the presence of an antagonist (AID 1259381; calls by dose curve; note: nearly all actives have a fitted effect of over 15% in size)
Chain of Androgen receptor (Homo sapiens) (P10275 whole entry, looked up): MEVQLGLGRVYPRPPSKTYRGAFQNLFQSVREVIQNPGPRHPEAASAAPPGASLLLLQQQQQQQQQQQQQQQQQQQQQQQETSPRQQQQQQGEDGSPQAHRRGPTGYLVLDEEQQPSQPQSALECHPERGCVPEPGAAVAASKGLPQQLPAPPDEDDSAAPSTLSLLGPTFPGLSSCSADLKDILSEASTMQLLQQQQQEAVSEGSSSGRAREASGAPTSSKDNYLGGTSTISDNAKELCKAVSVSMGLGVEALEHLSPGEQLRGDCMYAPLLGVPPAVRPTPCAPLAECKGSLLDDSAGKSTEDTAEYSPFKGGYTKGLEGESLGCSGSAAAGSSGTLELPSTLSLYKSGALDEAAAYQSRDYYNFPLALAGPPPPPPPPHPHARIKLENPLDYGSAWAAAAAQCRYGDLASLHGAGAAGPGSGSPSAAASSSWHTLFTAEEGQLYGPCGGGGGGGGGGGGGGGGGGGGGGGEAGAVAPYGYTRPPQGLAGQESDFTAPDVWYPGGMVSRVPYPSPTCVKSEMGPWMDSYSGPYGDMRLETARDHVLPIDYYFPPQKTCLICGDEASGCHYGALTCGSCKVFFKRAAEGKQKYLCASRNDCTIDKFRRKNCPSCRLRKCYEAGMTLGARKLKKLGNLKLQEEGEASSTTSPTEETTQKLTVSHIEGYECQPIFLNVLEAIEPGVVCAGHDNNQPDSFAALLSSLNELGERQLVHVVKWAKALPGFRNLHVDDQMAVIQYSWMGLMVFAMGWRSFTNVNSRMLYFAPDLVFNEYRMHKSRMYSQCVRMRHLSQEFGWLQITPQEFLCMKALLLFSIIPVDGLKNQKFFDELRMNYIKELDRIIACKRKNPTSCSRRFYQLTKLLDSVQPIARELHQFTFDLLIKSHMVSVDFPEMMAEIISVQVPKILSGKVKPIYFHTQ
Summary of the method: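 MDA-kb2 cells, 3,000/well, rested 5hr at 37C/0% CO2 → nilutamide 3.0uM final or buffer → compounds, 15 conc. → 16hr at 37C → ONE-Glo, 30min RT → luminescence.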

[18] = qHTS assay to identify small molecule agonists of the progesterone receptor (PR) signaling pathway - cell viability counter screen (AID 1346799; calls by dose curve; note: nearly all actives have a fitted effect of over 45% in size; note: potency is the fitted concentration of half-maximal effect)
Summary of the method: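 In parallel with the beta-lactamase readout, cytotoxicity toward PR-UAS-bla HEK293T cells was measured by CellTiter-Glo luminescence following 16 hr compound incubation in 2% charcoal-stripped FBS medium.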

| SMILES | Potency [1] | Potency [2] | Potency [3] | Potency [4] | outcome [5] | Potency [6] | Potency [7] | Potency [8] | Potency [9] | Potency [10] | Potency [11] | Potency [12] | Potency [13] | Potency [14] | Potency [15] | Potency [16] | Potency [17] | Potency [18] |
| --- | --- | --- | --- | --- | --- | --- | --- | --- | --- | --- | --- | --- | --- | --- | --- | --- | --- | --- |
| CC[C@H]1O[C@]2(CC[C@@H]1C)C[C@@H]1C[C@@H](C/C=C(\C)C[C@@H](C)/C=C/C=C3\CO[C@@H]4[C@H](O)C(C)=C[C@@H](C(=O)O1)[C@]34O)O2 | inactive | 60.6 µM (active) | 24.1 µM (active) | inactive | inactive | inactive | 68 µM (active) | 68 µM (active) | 54.5 µM (active) | 54.5 µM (active) | inactive | inactive | – | – | – | – | – | – |
| CCCCCCCC[P+](CCCCCCCC)(CCCCCCCC)CCCCCCCC | 0.483 µM (active) | 2.42 µM (active) | 8.58 µM (active) | inactive | inactive | 68.2 µM (active) | 2.71 µM (active) | 15.3 µM (active) | 21.7 µM (active) | 17.3 µM (active) | inactive | inactive | 10.8 µM (active) | – | – | – | – | – |
| OC1(c2ccc(Cl)c(C(F)(F)F)c2)CCN(CCCC(c2ccc(F)cc2)c2ccc(F)cc2)CC1 | 13.3 µM (active) | 18.8 µM (active) | 10.6 µM (active) | inactive | inactive | inactive | 33.5 µM (active) | 13.3 µM (active) | 19 µM (active) | 19 µM (active) | – | inactive | 10.6 µM (active) | – | – | – | – | – |
| CCCCCCCCOc1ccccc1C(=O)Nc1ccc(C(=O)OCC[N+](C)(CC)CC)cc1 | inactive | inactive | 23.7 µM (active) | inactive | inactive | inactive | inactive | 29.8 µM (active) | inactive | inactive | inactive | inactive | 23.7 µM (active) | inactive | inactive | inactive | – | – |
| CCc1cc(Cc2cc(CC)cc(C(C)(C)C)c2O)c(O)c(C(C)(C)C)c1 | 27.3 µM (active) | 54.5 µM (active) | 19.3 µM (active) | – | inactive | inactive | 48.6 µM (active) | 38.6 µM (active) | 49 µM (active) | 54.9 µM (active) | – | – | 24.3 µM (active) | – | – | inactive | inactive | – |
| CCc1oc2ccccc2c1C(=O)c1cc(Br)c(O)c(Br)c1 | inactive | inactive | – | inactive | inactive | inactive | inactive | – | inactive | inactive | inactive | inactive | inactive | inactive | 23.7 µM (active) | inactive | inactive | – |
| CN(C)[C@@H]1C(=O)C(C(N)=O)=C(O)[C@@]2(O)C(=O)C3=C(O)c4c(O)cccc4C[C@H]3C[C@@H]12 | inactive | inactive | inactive | inactive | inactive | inactive | inactive | inactive | – | inactive | inactive | inactive | inactive | inactive | – | – | – | inactive |
| Clc1ccc2n[nH]nc2c1 | inactive | inactive | inactive | – | inactive | inactive | inactive | inactive | inactive | inactive | – | inactive | inactive | – | – | inactive | – | – |
| CCCC(c1cc(C(C)(C)C)c(O)cc1C)c1cc(C(C)(C)C)c(O)cc1C | 13.9 µM (active) | 31 µM (active) | 12.3 µM (active) | inactive | inactive | – | 61.9 µM (active) | 22 µM (active) | 24.8 µM (active) | 24.8 µM (active) | inactive | inactive | 13.9 µM (active) | – | – | – | – | – |
| CCN(CC)CCCC(C)Nc1c2ccc(Cl)cc2nc2ccc(OC)cc12 (stereo not drawn) | 29.8 µM (active) | 11.9 µM (active) | 6.68 µM (active) | – | – | – | – | 13.3 µM (active) | inactive | inactive | – | inactive | – | – | – | – | – | – |
| CSc1ccc2c(c1)C(N1CCN(C)CC1)Cc1ccccc1S2 (stereo not drawn) | 15 µM (active) | – | 16.8 µM (active) | inactive | – | – | inactive | 26.6 µM (active) | – | inactive | inactive | inactive | 16.8 µM (active) | – | 26.6 µM (active) | inactive | – | 33.5 µM (active) |
| COc1ccc(C(=O)/C(Br)=C\C(=O)O)cc1 | 3.86 µM (active) | – | inactive | inactive | inactive | – | – | inactive | – | inactive | – | inactive | inactive | – | – | inactive | inactive | – |
| Oc1cccc2cc3cccc(O)c3c(O)c12 | inactive | – | inactive | – | inactive | inactive | inactive | inactive | inactive | inactive | – | – | inactive | inactive | – | inactive | – | – |
| CC(C)=CCOc1ccc(/C=C/C(=O)c2ccc(OCC=C(C)C)cc2OCC(=O)O)cc1 | inactive | inactive | – | inactive | inactive | inactive | inactive | inactive | inactive | inactive | inactive | inactive | – | inactive | 26.6 µM (active) | – | inactive | inactive |
| Oc1ccc(N=Nc2ccccc2)cc1 | 43.8 µM (active) | 24.7 µM (active) | – | 24.7 µM (active) | inactive | inactive | 27.7 µM (active) | inactive | inactive | inactive | inactive | inactive | – | – | 19.6 µM (active) | inactive | inactive | inactive |

From PubChem BioAssay (Tox21)
